Data reported in PubChem BioAssay (NCATS).
Results filed as inconclusive are left out. Activity calls are given as the source filed them. The call rests on the fitted dose curve; in most records, active means well fitted cell-killing curve with a large enough effect; inconclusive means small, poorly fitted or top-dose-only effect, or effect the other way; inactive means flat fitted curve, though single readings scatter.

Tests used:
Experiment in all cases: Primary qHTS to identify gynecologic anti-cancer compounds using libraries of approved drugs and bioactive compounds (AID 1345084); further: nearly all actives have a fitted effect of over 55% in size
Details in all cases: Gynecologic cancer cell panel viability, ATPlite luminescence, 48 h; series mostly up to 57.5 µM
OV90 = test system: OV90
How it was run: (§1)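 ATP-based viability (ATPlite), 1,000 cells/well, 16 h pre-incubation, 48 h compound at 37 C, 5% CO2, 15 min RT before read.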

PA-1 = test system: PA-1
How it was run: as §1

SKOV3 = test system: SKOV3
How it was run: as §1

Tov-21-G = test system: Tov-21-G
How it was run: as §1

Tov112D = test system: Tov112D
How it was run: as §1

Measured: Potency

C/C=C(\C)C(=O)OCC1OC(OCC2OC(OC3(CO)OC(CO)C(O)C3O)C(O)C(O)C2O)C(O)C(O)C1O (stereo not given)
inactive: all assays above

CC(=O)OC[C@]12[C@H](OC(C)=O)[C@H](OC(=O)c3ccccc3)[C@@H]3[C@@H](OC(C)=O)[C@]1(OC3(C)C)[C@H](C)C[C@H](OC(=O)c1ccccc1)[C@@H]2OC(=O)c1ccccc1
inactive: all assays above

CCC1=C(C)C(=O)C(C)CC12C(=O)CCC2C(=O)O (stereo not given)
inactive: all assays above

N#Cc1cccc(-c2nc(-c3cccnc3)no2)c1
inactive: all assays above

O=C(c1ccc(Cl)c([N+](=O)[O-])c1)N1CCN(c2ccccc2F)CC1
inactive: all assays above

COc1cc(/C=C/C(=O)O[C@@H]2C[C@](O)(C(=O)O)C[C@@H](O)[C@H]2O)ccc1O
inactive: all assays above

COc1cc(O)cc(O[C@@H]2O[C@H](CO)[C@@H](O[C@@H]3OC[C@](O)(CO)[C@H]3O)[C@H](O)[C@H]2O)c1OC
inactive: all assays above

Cc1c(NC(=O)N2CCOCC2)ccc2c1c1ccccc1n2C(C)C
inactive: all assays above

CCNC(=O)OC1CCN(c2nncc3cc(OC)c(OC)cc23)CC1
inactive: all assays above
